Molecules are shown by their SMILES. Screen size: about 39,000 compounds; about 3,300 (8.5%) were called active. Only a selection was taken, and actives are over-represented in it overall.

This is an account of results in the antibiotic and cytotoxicity screens of Wong et al. (2023).

The test concerns HepG2. As to the kind of experiment: cytotoxicity call (relative viability < 0.9). Particulars: 10 µM.
In the case of `C[C@H]1CN([C@@H](C)CO)C(=O)c2cccc(NS(=O)(=O)c3ccc(Cl)cc3)c2O[C@@H]1CN(C)C(=O)Nc1cccc2ccccc12`, the cytotoxicity call was “inactive”.
The entry for `NC(=O)NCc1ccccn1` is “inactive”; for `N#C[C@H](c1ccccn1)N1CCOCC1` it is “inactive”.
The entry for `COc1ccc(S(=O)(=O)N(C)C[C@H]2Oc3c(NS(=O)(=O)c4ccccc4)cccc3C(=O)N([C@H](C)CO)C[C@H]2C)cc1` is “inactive”.
The result for `C[C@@H]1CCCCO[C@@H](CN(C)S(=O)(=O)c2ccc(F)cc2)[C@@H](C)CN([C@H](C)CO)C(=O)c2cc(NC(=O)NC3CCCCC3)ccc2O1` reads “inactive”.
Take `C[C@H](CO)N1C[C@H](C)[C@H](CN(C)C(=O)Nc2ccc3c(c2)OCO3)Oc2ccc(N(C)C)cc2CC1=O`: the cytotoxicity call was “inactive”.
For `C[C@H]1CCCCO[C@H](CN(C)S(=O)(=O)c2ccccc2)[C@@H](C)CN([C@@H](C)CO)C(=O)c2cc(NC(=O)Nc3ccc(F)cc3)ccc2O1`, the cytotoxicity call was “active”.
The entry for `CCOC(=O)c1nonc1N` is “inactive”; for `CC(=O)Nc1ccc(C(=O)NN)cc1` it is “inactive”.
For the molecule `C[C@H]1CN([C@@H](C)CO)C(=O)c2cc(C#CCc3ccccc3)cnc2O[C@H]1CN(C)C(=O)Cc1cccnc1`, the cytotoxicity call is “inactive”.
Regarding `COc1ccc(NC(=O)Nc2ccc3c(c2)C(=O)N([C@@H](C)CO)C[C@@H](C)[C@@H](CN(C)C(=O)C2CCCCC2)OCCCC[C@@H](C)O3)cc1`, the cytotoxicity call was “inactive”.
The result for `CN(C)CC(=O)N1[C@@H]2c3ccc(C4=CCCC4)c(=O)n3C[C@H]1[C@H](CO)[C@H]2C(=O)NCC1CC1` reads “inactive”; that for `COc1ccc([Si](C)(C)[C@@H]2[C@@H](CCn3cc([C@H](O)c4ccccc4)nn3)O[C@]3(C(=O)N(c4ccccc4)c4ccccc43)[C@H]2C)cc1`, “inactive”.
As for `C[C@@H]1CN([C@H](C)CO)S(=O)(=O)c2ccc(C#Cc3ccccc3F)cc2O[C@@H]1CN(C)C(=O)Cc1cccnc1`, the cytotoxicity call was “inactive”.
The result for `C[C@@H]1CN([C@@H](C)CO)C(=O)c2cc(NS(=O)(=O)c3cccs3)ccc2O[C@@H](C)CCCCO[C@H]1CN(C)C(=O)Nc1ccc(F)cc1` reads “inactive”; that for `O=C(Cc1ccncc1)Nc1ccc2c(c1)[C@H]1C[C@H](CC(=O)N3CCc4ccccc4C3)O[C@@H](CO)[C@H]1O2`, “inactive”; that for `C[C@H]1CN([C@@H](C)CO)S(=O)(=O)c2ccc(-c3cccc(C#N)c3)cc2O[C@H]1CN(C)C(=O)c1ccncc1`, “inactive”.
The entry for `COC(=O)C1=C(C)NC(C)=C(C(=O)OC)C1` is “inactive”; for `C[C@H](CO)N1C[C@H](C)[C@@H](CN(C)Cc2ccc(-c3ccccc3)cc2)Oc2ccc(NS(=O)(=O)c3ccccc3)cc2CC1=O` it is “inactive”.
Consider `C[C@H](O)C#Cc1ccc2c(c1)O[C@@H](CN(C)C(=O)Nc1ccccc1)[C@@H](C)CN([C@@H](C)CO)S2(=O)=O`, for which the cytotoxicity call was “inactive”.
For the molecule `O=C1O[C@@H](c2ccccc2)[C@@H](c2ccccc2)N2[C@@H](c3ccccc3OCCO)[C@]3(C(=O)Nc4ccc(C#CC5(O)CCCCCC5)cc43)[C@@H](C(=O)O)[C@H]12`, the cytotoxicity call was “inactive”.
The entry for `C[C@@H]1CN([C@@H](C)CO)C(=O)c2cc(NC(=O)CCCCCC(=O)Nc3ccccc3N)ccc2O[C@H]1CN(C)Cc1ccccc1` is “active”; for `C[C@@H]1CCCCO[C@@H](CN(C)Cc2ccc(Cl)c(Cl)c2)[C@@H](C)CN([C@@H](C)CO)C(=O)c2cc(NC(=O)C3CCCCC3)ccc2O1` it is “inactive”.
For the molecule `CC(C)(C)OC(=O)N1CCNC(=O)C1`, the cytotoxicity call is “inactive”.
Regarding `C[C@@H]1CN([C@@H](C)CO)C(=O)c2cc(NS(=O)(=O)c3ccc(F)cc3)ccc2O[C@@H](C)CCCCO[C@H]1CN(C)S(=O)(=O)c1ccc(Cl)cc1`, the cytotoxicity call is “inactive”.
The entry for `C[C@H]1CCCCO[C@H](CN(C)C(=O)Nc2ccc(C(F)(F)F)cc2)[C@@H](C)CN([C@@H](C)CO)C(=O)c2cc(NC(=O)CCC(F)(F)F)ccc2O1` is “active”.
The result for `C[C@@H]1CN([C@H](C)CO)C(=O)CCCn2cc(nn2)CO[C@@H]1CN(C)C(=O)C1CC1` reads “inactive”.
The entry for `O=C(c1ccccc1Cl)n1c2ccccc2c2ccccc21` is “active”; for `COc1cccc(-c2ccc3c(c2)O[C@H](CN(C)C(=O)C2CCOCC2)[C@@H](C)CN([C@@H](C)CO)S3(=O)=O)c1` it is “inactive”; for `C[C@H](CO)N1C[C@H](C)[C@H](CN(C)Cc2ccc(C(F)(F)F)cc2)Oc2ccc(NC(=O)CCCCCC(=O)Nc3ccccc3N)cc2CC1=O` it is “active”.
`Cc1cccc(N[C@H]2CS(=O)(=O)C[C@@H]2O)c1`: the cytotoxicity call was “inactive”.
The entry for `CC(=O)OC1(C(C)=O)CCC2C3CC(C)C4=CC(=O)CCC4(C)C3CCC21C` (stereo unspecified) is “inactive”; for `O=C1C(=O)N(C[C@@H](O)COc2cccc3ccccc23)C(=O)C(=O)N1C[C@@H](O)COc1cccc2ccccc12` it is “inactive”; for `CC(C)(C(=O)O)c1ccc(C(O)CCCN2CCC(C(O)(c3ccccc3)c3ccccc3)CC2)cc1.Cl` (stereo unspecified) it is “inactive”.
The result for `CCNC(=O)[C@H]1[C@H](CO)[C@H]2Cn3c(ccc(-c4ccc(OC)cc4)c3=O)[C@@H]1N2S(C)(=O)=O` reads “inactive”.
Turning to `COc1ccc(NC(=O)Nc2ccc3c(c2)C(=O)N([C@@H](C)CO)C[C@H](C)[C@H](CN(C)C(=O)Nc2cccc4ccccc24)O3)cc1`, the cytotoxicity call was “active”.
As for `C[C@H]1CN([C@@H](C)CO)C(=O)c2cc(NS(C)(=O)=O)ccc2O[C@H]1CN(C)C(=O)Nc1ccc(C(F)(F)F)cc1`, the cytotoxicity call was “active”.
The result for `C[C@H]1CCCCO[C@@H](CN(C)C(=O)Nc2ccc(C(F)(F)F)cc2)[C@@H](C)CN([C@@H](C)CO)C(=O)c2cc(NC(=O)Nc3ccc(F)cc3)ccc2O1` reads “inactive”; that for `C[C@H]1CCCCO[C@H](CN(C)S(=O)(=O)c2ccc(Cl)cc2)[C@@H](C)CN([C@@H](C)CO)C(=O)c2cc(NC(=O)NC3CCCCC3)ccc2O1`, “inactive”; that for `COc1ccc(S(=O)(=O)Nc2ccc3c(c2)CC(=O)N([C@H](C)CO)C[C@H](C)[C@H](CN(C)S(=O)(=O)c2ccc(C)cc2)O3)cc1`, “inactive”.
The result for `C[C@@H]1CCCCO[C@@H](CN(C)Cc2ccccc2)[C@H](C)CN([C@@H](C)CO)C(=O)c2cc(NC(=O)NC3CCCCC3)ccc2O1` reads “inactive”; that for `C[C@@H]1CN([C@@H](C)CO)S(=O)(=O)c2ccc(-c3ccc(C(=O)N(C)C)cc3)cc2O[C@@H]1CN(C)C(=O)C1CCOCC1`, “inactive”.
The entry for `C[C@@H]1CN([C@@H](C)CO)C(=O)Cc2cc(NC(=O)Nc3ccc(F)cc3)ccc2O[C@@H]1CN(C)C(=O)Nc1ccc(C(F)(F)F)cc1` is “inactive”.
`COc1cccc(NC(=O)N(C)C[C@@H]2OCc3ccccc3-c3c(n(C)c4ccccc34)C(=O)N([C@@H](C)CO)C[C@@H]2C)c1`: the cytotoxicity call is “inactive”.
As for `CN(C)C(=O)[C@H]1[C@H](CO)[C@H]2Cn3c(ccc(C4=CCCC4)c3=O)[C@@H]1N2S(=O)(=O)c1cn(C)cn1`, the cytotoxicity call was “inactive”.
As for `C#C[C@@]1(O)[C@@H](CO)O[C@@H](n2ccc(N)nc2=O)[C@@H]1O`, the cytotoxicity call is “active”.
The result for `COc1cccc(S(=O)(=O)N(C)C[C@H]2Oc3ncc(C#CCC(C)C)cc3C(=O)N([C@@H](C)CO)C[C@@H]2C)c1` reads “inactive”.
The result for `C[C@@H]1CCCCO[C@H](CN(C)S(C)(=O)=O)[C@@H](C)CN([C@H](C)CO)C(=O)c2cc(NC(=O)Nc3ccc(C(F)(F)F)cc3)ccc2O1` reads “inactive”.
Regarding `CC(C)NC(=O)Nc1ccc2c(c1)CC(=O)N([C@H](C)CO)C[C@H](C)[C@@H](CN(C)Cc1ccc(Oc3ccccc3)cc1)O2`, the cytotoxicity call is “inactive”.
The entry for `Cc1noc(C)c1NC(=O)N(C)C[C@@H]1Oc2ccc(NC(=O)Nc3ccc(C(F)(F)F)cc3)cc2CC(=O)N([C@@H](C)CO)C[C@@H]1C` is “inactive”; for `O=C(NC1CCCCCCC1)c1ccccc1-c1ccccc1` it is “inactive”.
The result for `Cc1cc(C(=O)Nc2cccc3c2O[C@H](CN(C)C(=O)Nc2ccc4c(c2)OCO4)[C@H](C)CN([C@@H](C)CO)C3=O)n(C)n1` reads “inactive”.
The entry for `Cn1c([N+](=O)[O-])cnc1COC(N)=O` is “inactive”.
For `COc1ccc(S(=O)(=O)Nc2ccc3c(c2)C(=O)N([C@H](C)CO)C[C@@H](C)[C@@H](CN(C)Cc2ccc(C(F)(F)F)cc2)OCCCC[C@@H](C)O3)cc1`, the cytotoxicity call was “active”.
As to `COc1ccc(COCC23Oc4ccccc4[C@H]([C@H]2CO[Si](C)(C)C(C)(C)C)n2c(c4ccccc4c(-c4ccccc4)c2=O)N3C)cc1`, the cytotoxicity call was “active”.
As to `C[C@@H]1CN([C@@H](C)CO)C(=O)c2cc(NC(=O)Nc3ccc(C(F)(F)F)cc3)ccc2O[C@@H]1CN(C)Cc1ccc(Oc2ccccc2)cc1`, the cytotoxicity call was “active”.
The result for `C[C@@H]1CCCCO[C@H](CN(C)S(=O)(=O)c2ccc(Cl)cc2)[C@H](C)CN([C@@H](C)CO)C(=O)c2cc(NS(=O)(=O)c3ccc(Cl)cc3)ccc2O1` reads “active”.
As for `C[C@@H]1CCCCO[C@H](CN(C)S(=O)(=O)c2ccccc2)[C@@H](C)CN([C@H](C)CO)C(=O)c2cc(NC(=O)Nc3ccccc3)ccc2O1`, the cytotoxicity call is “inactive”.
`NC1CCN(Cc2ccccc2)CC1`: the cytotoxicity call was “inactive”.
On to `C[C@@H]1CCCCO[C@@H](CN(C)C(=O)Nc2cccc3ccccc23)[C@H](C)CN([C@@H](C)CO)C(=O)c2cc(NS(=O)(=O)c3cccs3)ccc2O1`, for which the cytotoxicity call is “inactive”.
The entry for `C[C@H](CO)N1C[C@H](C)[C@@H](CN(C)Cc2ccccc2)OCCCC[C@H](C)Oc2ccc(NC(=O)Nc3ccc(F)cc3)cc2C1=O` is “active”; for `C[C@H]1CN([C@@H](C)CO)C(=O)CCCn2cc(nn2)CO[C@H]1CN(C)S(C)(=O)=O` it is “inactive”; for `COc1ccc(CN(C)C[C@@H]2OCCCC[C@H](C)Oc3ccc(NC(=O)Nc4cccc5ccccc45)cc3C(=O)N([C@H](C)CO)C[C@@H]2C)cc1` it is “inactive”.
The entry for `C[C@H]1CN([C@@H](C)CO)C(=O)Cc2cc(NC(=O)NC3CCCCC3)ccc2O[C@H]1CN(C)C(=O)Nc1ccc(C(F)(F)F)cc1` is “inactive”; for `CCOC(=O)CCCCCC(=O)Nc1ccc2c(c1)C(=O)N([C@H](C)CO)C[C@@H](C)[C@@H](CN(C)C(=O)CCC(F)(F)F)OCCCC[C@H](C)O2` it is “inactive”; for `C[C@@H]1CN([C@H](C)CO)C(=O)c2cc(NC(=O)Nc3ccc(C(F)(F)F)cc3)ccc2O[C@@H](C)CCCCO[C@@H]1CN(C)CC1CCCCC1` it is “active”.
